# The list shows a part of the results. The hit rate among all sequences tested is not known here.
# B1: HC94 (peptide)
# chain: CAVVCCSMSYAGNASASA
# B2: CS2 (peptide)
# chain: CADEVDGVDEAGNASASA
# B3: HC1195 (peptide)
# chain: CAPCTPLPAPAGNASASA
# B4: FS-588 (peptide)
# chain: CAFSSRDERSAGNASASA
# B5: FS-1602 (peptide)
# chain: CAPLRRFWRSAGNASASA
# B6: HC356 (peptide)
# chain: CASAGHTVSGAGNASASA
# B7: FS-793 (peptide)
# chain: CAHLKRRVRSAGNASASA
# B8: FS-1408 (peptide)
# chain: CASAGRHVRSAGNASASA
# B9: FS-2863 (peptide)
# chain: CAHLKRDTEDAGNASASA
# B10: FS-605 (peptide)
# chain: CALELRRVRSAGNASASA
# B11: FS-369 (peptide)
# chain: CAPKSRIVRSAGNASASA
# B12: FS-1190 (peptide)
# chain: CADRSRRVRSAGNASASA
# B13: HC2060 (peptide)
# chain: CAVVCCSCSYAGNASASA
# B14: HC2021 (peptide)
# chain: CAVNCCSMSYAGNASASA
# B15: HC1709 (peptide)
# chain: CAMEYCSQHLAGNASASA
# B16: HC418 (peptide)
# chain: CAVVGTTDRSAGNASASA
# B17: FS-1079 (peptide)
# chain: CASEARMVRSAGNASASA
# B18: FS-12 (peptide)
# chain: CAAVGRRVRSAGNASASA
# B19: HC508 (peptide)
# chain: CANIVDVQYLAGNASASA
# B20: HC1304 (peptide)
# chain: CAVWARPDYNAGNASASA
# B21: HC692 (peptide)
# chain: CASTAAQTFLAGNASASA
# B22: FS-2255 (peptide)
# chain: CAREKRQAKHAGNASASA
# B23: FS-2484 (peptide)
# chain: CAREKKDVLAAGNASASA
# B24: FS-1693 (peptide)
# chain: CAREKRDVQPAGNASASA
# B25: FS-2007 (peptide)
# chain: CAREKRHRKKAGNASASA
# B26: FS-1851 (peptide)
# chain: CAREKRDSVCAGNASASA
# B27: HC423 (peptide)
# chain: CAPTYSWGENAGNASASA
# B28: FS-656 (peptide)
# chain: CAGQARWKRPAGNASASA
# B29: FS-1882 (peptide)
# chain: CALQGREQLTAGNASASA
# B30: FS-685 (peptide)
# chain: CALQRRWKRTAGNASASA
# B31: FS-1033 (peptide)
# chain: CALTYRAKRTAGNASASA
# B32: HC1248 (peptide)
# chain: CALTDPSHITAGNASASA
# B33: HC424 (peptide)
# chain: CAYSWGENDTAGNASASA
# B34: FS-904 (peptide)
# chain: CAYSQRWKRTAGNASASA
# B35: HC1513 (peptide)
# chain: CALTTSCGNTAGNASASA
# Molecular target: furin, P09958
# Experiment: furin cleavage Z-score vs untreated control; higher = more cleavage, active = 3.5 or more, inactive = 1 or less, 8 variable residues between constant flanks
# Method in brief: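 The cleavage Z-score was derived for purified furin acting on 8-mer peptides held on magnetic beads and fused to a cDNA oligonucleotide. Digests lasted 7.5, 15 or 30 min at 1:10 enzyme:substrate in 50 mM HEPES pH 7.5 with CaCl2 and NaCl. Sequencing counts of released DNA, log-transformed against furin-free reactions, were lowess-adjusted and scaled by median absolute deviation.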
# furin, P09958, sequence (P09958 whole entry): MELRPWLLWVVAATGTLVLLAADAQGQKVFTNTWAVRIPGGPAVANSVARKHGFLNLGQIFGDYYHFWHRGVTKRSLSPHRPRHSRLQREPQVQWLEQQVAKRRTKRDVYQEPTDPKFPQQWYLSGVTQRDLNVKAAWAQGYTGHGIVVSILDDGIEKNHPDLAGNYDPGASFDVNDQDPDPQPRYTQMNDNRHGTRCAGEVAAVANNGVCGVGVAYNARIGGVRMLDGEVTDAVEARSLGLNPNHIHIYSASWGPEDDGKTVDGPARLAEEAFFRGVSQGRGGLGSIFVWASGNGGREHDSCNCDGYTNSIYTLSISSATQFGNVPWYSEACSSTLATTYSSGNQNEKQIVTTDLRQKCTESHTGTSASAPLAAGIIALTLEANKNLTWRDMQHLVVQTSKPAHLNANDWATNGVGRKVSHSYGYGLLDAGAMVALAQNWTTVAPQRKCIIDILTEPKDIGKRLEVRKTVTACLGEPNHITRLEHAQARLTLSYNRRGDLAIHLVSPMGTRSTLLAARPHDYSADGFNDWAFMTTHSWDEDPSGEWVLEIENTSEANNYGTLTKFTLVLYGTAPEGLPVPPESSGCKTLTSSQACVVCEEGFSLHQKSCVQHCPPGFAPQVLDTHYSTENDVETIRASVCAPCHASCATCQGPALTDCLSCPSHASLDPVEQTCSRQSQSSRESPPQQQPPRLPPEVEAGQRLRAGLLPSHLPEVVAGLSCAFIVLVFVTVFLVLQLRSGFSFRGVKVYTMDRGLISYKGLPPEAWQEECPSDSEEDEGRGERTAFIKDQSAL
Sequence,furin cleavage Z-score (7.5 min),furin cleavage Z-score (15 min),furin cleavage Z-score (30 min)
B1,0.423 (inactive),0.141 (inactive),0.568 (inactive)
B2,-0.934 (inactive),-0.925 (inactive),-0.54 (inactive)
B3,-0.0603 (inactive),-1.7 (inactive),-1.53 (inactive)
B4,-0.242 (inactive),-1.07 (inactive),-1.76 (inactive)
B5,-0.433 (inactive),-0.244 (inactive),0.194 (inactive)
B6,-0.221 (inactive),-0.0745 (inactive),0.22 (inactive)
B7,11.8 (active),10.6 (active),9.61 (active)
B8,8 (active),10.8 (active),7.16 (active)
B9,-0.885 (inactive),0.879 (inactive),-0.411 (inactive)
B10,0.493 (inactive),1.94,2.52
B11,14.9 (active),13.8 (active),11.4 (active)
B12,12.9 (active),12.1 (active),9.2 (active)
B13,-1.87 (inactive),-2.14 (inactive),-0.914 (inactive)
B14,0.193 (inactive),1.19,-0.734 (inactive)
B15,1.22,0.203 (inactive),0.301 (inactive)
B16,0.937 (inactive),1.04,0.404 (inactive)
B17,1.59,3.05,3.76 (active)
B18,9.92 (active),9.75 (active),7.92 (active)

Sequence,furin cleavage Z-score (7.5 min),furin cleavage Z-score (15 min),furin cleavage Z-score (30 min)
B19,-0.996 (inactive),-0.739 (inactive),-1.04 (inactive)
B20,0.568 (inactive),-0.706 (inactive),-1.06 (inactive)
B21,-0.854 (inactive),-1.17 (inactive),0.0229 (inactive)
B22,8.15 (active),10.9 (active),9.4 (active)
B23,0.263 (inactive),0.353 (inactive),1.5
B24,10.8 (active),12.3 (active),8.99 (active)
B25,-1.19 (inactive),-0.208 (inactive),-0.665 (inactive)
B26,1.11,-0.614 (inactive),2.31
B27,0.499 (inactive),-1.13 (inactive),0.237 (inactive)
B28,0.0361 (inactive),0.0218 (inactive),-0.505 (inactive)
B29,0.515 (inactive),-3.14 (inactive),-0.352 (inactive)
B30,12.5 (active),11.8 (active),10 (active)
B31,10.2 (active),12 (active),9.3 (active)
B32,-1.48 (inactive),0.964 (inactive),-1.35 (inactive)
B33,-0.162 (inactive),-1.61 (inactive),0.0496 (inactive)
B34,8.92 (active),9.32 (active),7.56 (active)
B35,0.0451 (inactive),-1.21 (inactive),-0.123 (inactive)
